Assay [1] has as its target Cellular tumor antigen p53 (Homo sapiens) (UniProt P04637). The assay is described as follows: Primary qHTS for small molecule compounds that upregulate eGFP-tagged delta133p53alpha (in N-terminal) cells. (AID 2060322). Also: nearly all actives have a fitted effect of over 75% in size. Also: potency is read from the fitted curve at half-maximal effect.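 As to activation: series mostly up to about 56 µM; 0% = DMSO vehicle and 100% = reference activator.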 The note with it: NCI-H358 eGFP-delta133p53alpha fluorescence, 24 h; activation: active compounds read high. In short, it runs like this: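 NCI-H358 cells pre-induced 24 h with 10 ng/ml doxycycline to express N-terminal eGFP-delta133p53alpha, then dosed 24 h at 37C without doxycycline; fixed, Hoechst-stained, GFP intensity by laser scanning cytometry, normalized to DMSO (0%) and 57.5 uM 5-azacytidine (100%).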
For orientation: qHTS replaces the single test concentration by a dilution series.

Assay [2] has as its target Aldehyde dehydrogenase, mitochondrial (Homo sapiens) (UniProt P05091). In words: qHTS for Inhibitors of the Aldehyde Dehydrogenase Family (ALDH2) Primary screen (AID 2061308).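 Also: plate controls were vehicle for no effect and reference inhibitor for full effect; nearly all actives have a fitted effect of over 55% in size.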
Assay [3] addresses Retinaldehyde dehydrogenase 3 (Homo sapiens) (UniProt P47895). In words: qHTS for Inhibitors of the Aldehyde Dehydrogenase Family (ALDH1A3) Primary screen (AID 2061315).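 Also: plate controls were DMSO vehicle for no effect and reference inhibitor for full effect.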
A short description of assay [4]: BET inhibitor-based combinations targeting novel dependencies in MECOM-rearranged (r) AML: SET-2 cell line (AID 2202231). Also: nearly all actives have a fitted effect of over 35% in size. Also: potency is read from the fitted curve at half-maximal effect.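 As to viability: plate controls were DMSO treated cells for no effect and wells without cells for full effect.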 The note with it: SET-2 AML cells viability, CellTiter-Glo luminescence, 48 h; viability: active compounds read low, concentration not given here. In short, it runs like this:
(§1)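 Readout: CellTiter-Glo luminescence. Exposure: 48 h, 11 concentrations, 500 cells/well. Metric: AUC and within-line Z-AUC after DMSO/empty-well normalization.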
(Cellular ATP, detected with luciferase, serves as a proxy for viable cell number.)

The nature of assay [5]: BET inhibitor-based combinations targeting novel dependencies in MECOM-rearranged (r) AML: OCI-AML3 cell line (AID 2202232). Also: nearly all actives have a fitted effect of over 35% in size. Also: potency is read from the fitted curve at half-maximal effect. The note with it: Potency: OCI-AML3 viability. In short, it runs like this:
as §1

Assay [6] is described as follows: BET inhibitor-based combinations targeting novel dependencies in MECOM-rearranged (r) AML: MV-4-11 cell line (AID 2202233). Also: nearly all actives have a fitted effect of over 45% in size. Also: potency is read from the fitted curve at half-maximal effect. In short, it runs like this:
(§2)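 Seeding density was 500 cells/well, and drug exposure lasted 48 hr under standard culture conditions. Read-out used CellTiter-Glo reagent with a 15 min room-temperature incubation before luminescence measurement; AUC and Z-AUC summarize the normalized responses.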

The nature of assay [7]: BET inhibitor-based combinations targeting novel dependencies in MECOM-rearranged (r) AML: HNT-34 cell line (AID 2202234). Also: nearly all actives have a fitted effect of over 35% in size. Also: potency is read from the fitted curve at half-maximal effect. In short, it runs like this: as §2
A short description of assay [8]: BET inhibitor-based combinations targeting novel dependencies in MECOM-rearranged (r) AML: AML-194 cell line (AID 2202237; also: nearly all actives have a fitted effect of over 40% in size; also: potency is read from the fitted curve at half-maximal effect). In short, it runs like this: as §1
Assay [9] is described as follows: BET inhibitor-based combinations targeting novel dependencies in MECOM-rearranged (r) AML: UCSD-AML1 cell line (AID 2202235). Also: nearly all actives have a fitted effect of over 40% in size. Also: potency is read from the fitted curve at half-maximal effect. In short, it runs like this:
as §2

The nature of assay [10]: BET inhibitor-based combinations targeting novel dependencies in MECOM-rearranged (r) AML: AML-191 cell line (AID 2202236; also: nearly all actives have a fitted effect of over 35% in size; also: potency is read from the fitted curve at half-maximal effect). In short, it runs like this: as §1

The record followed here is PubChem BioAssay (NCATS).

Structures are written as SMILES. Values joined by “and” are separate entries in the source; they are usually repeats but may differ in a detail not shown here. Equal entries are not always repeated. Records with an inconclusive call do not appear. A number with no mark means an inactive call. Active and inactive are the calls of the source. Calls follow the shape of the dose curve; as a rule, active = well fitted curve in the direction sought with a large enough effect; inconclusive = small, poorly fitted or top-dose-only effect, or another doubt; inactive = no such curve, though single readings can be large; an effect the other way counts as inactive or inconclusive.

Cellular tumor antigen p53 (Homo sapiens), sequence (P04637 whole entry, looked up): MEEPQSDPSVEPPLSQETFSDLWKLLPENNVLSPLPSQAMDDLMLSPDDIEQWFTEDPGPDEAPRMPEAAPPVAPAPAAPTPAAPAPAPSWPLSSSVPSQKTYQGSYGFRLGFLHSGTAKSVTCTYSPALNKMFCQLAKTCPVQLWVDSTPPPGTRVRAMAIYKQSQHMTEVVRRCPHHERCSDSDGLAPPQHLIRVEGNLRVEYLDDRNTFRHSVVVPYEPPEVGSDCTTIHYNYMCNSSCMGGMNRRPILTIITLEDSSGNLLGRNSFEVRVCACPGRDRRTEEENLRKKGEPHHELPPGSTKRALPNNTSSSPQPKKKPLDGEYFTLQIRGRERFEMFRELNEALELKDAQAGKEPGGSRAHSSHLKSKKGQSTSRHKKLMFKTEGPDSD

In the case of `CNC(=O)c1ccc(Nc2ncc(C(F)(F)F)c(NCc3nccnc3N(C)S(C)(=O)=O)n2)cc1`, the Potency in assay [1] was 12 µM (active); in assay [4], 3.32 µM (active); in assay [5], 4.68 µM (active); in [6], 0.296 µM (active); in [7] it was 1.86 µM (active); in assay [8], 3.72 µM (active). Also, the Potency result in assay [2] and in assay [3] was “inactive” in each case.

Turning to `C=CC(=O)Nc1cc(Nc2nccc(-c3cn(C)c4ccccc34)n2)c(OC)cc1N(C)CCN(C)C`, the Potency in [1] was 3.79 µM (active); in assay [4], 9.34 µM (active); in [5], 3.72 µM (active); in assay [6] it was 2.95 µM (active); in assay [7], 5.25 µM (active); in assay [9], 4.68 µM (active). In assay [8], the Potency is 7.42 µM (active). For the same molecule, the Potency entry in assay [2] and in assay [3] was “inactive” throughout.

As for `Cc1cc(C(C)Nc2ccccc2)c2nc(N3CCOCC3)cc(=O)n2c1` (stereo not drawn), the activation in assay [1] was 9.6% and -9.82%. The Potency entry in assay [2] and in [3] was “inactive” each time. Besides, the viability (in general, a read-out of living cells in per cent, often relative to untreated cells) in assay [4] was 91.4%. The Potency was 2.63 µM (active) in [5]; 16.6 µM (active) in assay [6]; 16.6 µM (active) in assay [9]; 18.6 µM (active) in assay [10]; 23.5 µM (active) in assay [8].

Regarding `Nc1ccn(C2CO[C@H](CO)O2)c(=O)n1` (stereo partly drawn), the activation in assay [1] was -4.75%. The Potency result in assay [2], in assay [3], in [5], in [6], in assay [7] and in [9] was “inactive” in each case. Moreover, the Potency result in assay [8] is “inactive”. The viability in [4] was 113%.

Consider `C=C1C[C@@]2(O)O[C@@]3(C[C@H]2C(C)C)[C@@H](C)CC[C@@H]13`, for which, in [1], the activation is 3.34%. For the same molecule, the Potency result in assay [2], in assay [3], in assay [5], in assay [6], in assay [9] and in assay [10] was “inactive” in each case. Further, in assay [8], the Potency result is “inactive”. Moreover, the viability in assay [4] is 112%.

`c1cc(N[C@@H]2CCNC2)nc(-c2cnc3ccc(-c4cn[nH]c4)cn23)c1`: the Potency in assay [1] is 34.3 µM (active); in assay [5], 8.33 µM (active); in assay [6], 0.0132 µM (active); in assay [7], 4.17 µM (active); in [10] it was 16.6 µM (active); in assay [8] it was 18.6 µM (active). The Potency entry in [2] and in assay [3] was “inactive” throughout. The viability in assay [4] was 88.2%.
